Compound activity from PubChem.
GSIS activator = primary screen for activators of insulin secretion dependent on glucose, INS-1E cells, GLuc reporter luminescence | 0.61% of 370,000 active | AID 743287 | activation, % at 16.6 µM | INS-1E GLuc reporter insulin secretion, 2-3 h;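 active means lowest replicate activation of at least 40%, so every replicate reaches that level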
LGR2 antag = inhibitors of bursicon-induced Drosophila LGR2 receptor cAMP signaling | HEK293 LGR2, CRE-luciferase, bursicon-stimulated, 4 h | inhibition, % at 9.99 µM | 0.35% of 380,000 active | AID 720647;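 active means drop in luminescence signal, shown as inhibition above about 50% in the replicate tests, limit read from the data, passing the limit was not always enough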;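 further: agonist challenge used bursicon conditioned medium at about half maximal strength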
CFTR F508del cor = CFTR F508del correction in bronchial cells; CFBE cells, YFP halide quenching; stimulated with forskolin plus potentiator P3; % fluorescence drop versus neutral controls; activity (quench increase), % at 7.58 µM; 0.36% of 350,000 active; AID 720511;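 active means mean added fluorescence quench of at least 8% versus neutral control, with both replicates also reaching 8%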;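 further: cells transiently co-express mutant CFTR-F508del with the halide-sensitive YFP; corrector assay measuring rescue of mutant channel to the surface after 24 h compound exposure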
EWS-Fli block = EWS/Fli transcriptional activity inhibition. AID 651661. inhibition, % at 12.6 µM. 0.67% of 350,000 active. A673 NR0B1-luciferase reporter, viability-normalised;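 active means mean inhibition of at least 50% after viability correction, with every replicate also passing that limit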;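 further: firefly luciferase signal divided by Alamar Blue viability fluorescence both relative to DMSO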
RAD52 inh = inhibitors of human RAD52 DNA annealing. P43351. recombinant RAD52 DNA annealing, FRET fluorescence. inhibition, % at 18.7 µM. 0.46% of 360,000 active;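 active means every replicate showing at least 50% inhibition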
Target sequence (P43351 whole entry, looked up): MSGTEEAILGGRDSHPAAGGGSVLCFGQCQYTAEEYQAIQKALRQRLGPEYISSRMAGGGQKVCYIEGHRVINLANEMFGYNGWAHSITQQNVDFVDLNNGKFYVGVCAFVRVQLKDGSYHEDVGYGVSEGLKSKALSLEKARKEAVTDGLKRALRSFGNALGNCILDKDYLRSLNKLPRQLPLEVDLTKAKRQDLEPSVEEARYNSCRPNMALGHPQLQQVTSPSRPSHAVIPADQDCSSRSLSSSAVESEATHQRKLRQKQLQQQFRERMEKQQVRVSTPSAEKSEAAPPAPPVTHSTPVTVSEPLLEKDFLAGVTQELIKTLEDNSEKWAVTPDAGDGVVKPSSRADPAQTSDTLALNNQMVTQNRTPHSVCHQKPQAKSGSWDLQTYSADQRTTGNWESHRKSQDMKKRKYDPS
RAD54 branch = inhibitors of human RAD54 branch migration. RAD54 Holliday junction branch migration, FAM/BHQ fluorescence. inhibition, % at 10.4 µM. 0.14% of 360,000 active. AID 602329;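 active means mean normalized replicate activity at least 40 and at least half of replicates scoring 40 or more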;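 further: inhibitors cause a drop in the FAM fluorescence signal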
Hits are given with their value; – = inactive; ? = inconclusive; · = no result given. Most compounds without a hit are left out; they make up all but 1.8% or so of the library.

SMILES	GSIS activator	LGR2 antag	CFTR F508del cor	EWS-Fli block	RAD52 inh	RAD54 branch
C[C@H]1CN([C@@H](C)CO)S(=O)(=O)c2ccc(C#Cc3ccc(F)cc3)cc2O[C@@H]1CN(C)C(=O)CN(C)C	–	–	–	66.9	65.5	–
C=C(C(=O)c1ccccc1)C(NC(C)(C)C)c1ccccc1 (stereo not drawn)	·	101.1	–	–	–	·
COc1ccc(-c2nsc3c(N4CCN(C(=O)c5ccco5)CC4)ncnc23)cc1	·	·	·	·	·	–
CC(C)c1c(O)c2c(n(-c3ccccc3)c1=O)CCCC2	60.5	–	·	·	·	·
O=C(NCCc1ccccc1)c1ccc2nccnc2c1	–	68.5	–	–	–	·
O=C(CCCN1CCC(O)(c2cccc(C(F)(F)F)c2)CC1)c1ccc(F)cc1	–	–	8.3	–	–	–
Cc1ccc(NC(=O)/C=C/c2ccc([N+](=O)[O-])s2)c(C)c1	–	–	·	71.1	–	·
COc1ccc(Cl)cc1C(=O)NNC(=O)c1cccnc1	–	–	·	·	·	·
COc1cc([C@@H]2CC=C(C(=O)O)[C@H](c3ccccc3F)N2S(=O)(=O)c2ccc(C)cc2)cc(OC)c1OC	·	–	–	–	–	–
Cc1ccc2cc(C(c3nnnn3C(C)(C)C)N3CCCCCC3)c(=O)[nH]c2c1 (stereo not drawn)	·	·	·	·	·	–
O=C(O)c1cccc(NC(=O)c2ccccc2)c1	–	–	–	–	–	–
CC(=O)Oc1ccc(/C=C/c2nc3ccccc3c(=O)o2)cc1	–	58.6	–	–	–	–
CN(C)CC#Cc1ccc([C@@H]2[C@@H](CO)N3CCCCN(CC4CC4)C[C@H]23)cc1	–	–	–	–	54.6	–
COc1ccc(CN(C)C[C@@H]2OCCCC[C@H](C)Oc3ccc(NC(=O)Nc4ccc(C(F)(F)F)cc4)cc3C(=O)N([C@H](C)CO)C[C@H]2C)cc1	·	·	–	71	65	–
COc1ccc(S(=O)(=O)N2CCC(C(=O)N3CCc4ccccc4C3)CC2)cc1Cl	–	–	–	–	–	–
C[C@@H]1CN([C@@H](C)CO)C(=O)c2cc(NS(=O)(=O)c3ccc(Cl)cc3)ccc2O[C@@H](C)CCCCO[C@H]1CN(C)Cc1ccccc1	–	–	–	–	–	–
COc1cc2cnc(-c3ccsc3)cc2cc1OC	50.2	–	–	–	–	–
CCCc1cc(=O)oc2cc(C)cc(OCC(=O)N3CCC(C(N)=O)CC3)c12	·	–	–	–	–	–
O=C(NCCc1ccccc1)c1cccnc1	·	·	·	·	·	–
COc1ccc(C(=O)N[C@H](C(=O)Nc2nc3ccccc3[nH]2)C(C)C)cc1	–	–	–	?	–	–
CN(C)CCCN(C(=O)COc1ccc(Cl)cc1)c1nc2cc3c(cc2s1)OCCO3	–	–	–	–	60	–
COc1ccccc1Nc1nc(NCc2ccco2)c2ccccc2n1	·	·	–	–	–	–
Cc1cc(C)n(-c2nc(NCCCN(C)C)c3c4c(sc3n2)CCCC4)n1	–	·	–	–	53	–
Cc1ccc(S(=O)(=O)N(C)C[C@@H]2Oc3ccc(NC(=O)Nc4ccc(C(F)(F)F)cc4)cc3CC(=O)N([C@@H](C)CO)C[C@@H]2C)cc1	–	–	–	51	–	–
COC(=O)C1=C(C)N(Cc2cccc(C(F)(F)F)c2)C(=NCc2ccc(C(F)(F)F)cc2)NC1c1ccccc1C(F)(F)F (stereo not drawn)	–	–	–	–	–	·
COC(=O)C1=C(C)N(Cc2cccc(C(F)(F)F)c2)C(=NCc2ccc3c(c2)OCO3)NC1c1cccc(F)c1 (stereo not drawn)	40.3	–	–	–	–	·
Fc1ccc(-c2cc(C(F)(F)F)nc(-n3cc(Cl)cn3)n2)cc1	–	–	–	–	–	·
CCc1cc2c(COC(=O)c3cc(S(=O)(=O)N4CCOCC4)ccc3F)cc(=O)oc2cc1O	·	59.3	–	–	–	–
Nc1c(C(=O)Nc2cccc(C(=O)O)c2)sc2nc3c(cc12)CCCC3	–	76.0	–	85.3	–	–
